Screens from PubChem.
Only some compounds are listed: those with a hit (about 1.7% of all), similar ones and a draw of the others.
BJeLR viability: BJeLR cell viability loss. BJeLR (HRASV12) viability, CellTiter-Glo ATP luminescence, 48 h. inhibition, % (no concentration beside the values). hit rate 0.17% among 300,000. AID 1554; in the data active = inhibition above about 50%; inconclusive = no clear call, values can overlap the other calls
PfHsp40 yeast: compounds rescuing yeast from Plasmodium falciparum HSP40 toxicity | S. cerevisiae expressing PfHsp40, growth rescue, ATP luminescence | hit rate 0.68% among 340,000 | AID 504582 | growth rescue, % at 12.5 µM; in the data active = growth rescue above about 28%, passing the limit was not always enough; inconclusive = no clear call, values can overlap the other calls;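 note: yeast W303a lacking pdr1 and pdr3 grown in galactose medium; growth measured after three days at 30 °C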
Y pestis TopoI: Y. pestis Topo-I inhibition via cleavage products; activity, % at 10 µM; AID 504884; Y. pestis Topo-I cleavage product accumulation, plate reader; hit rate 0.064% among 360,000; in the data active = activity above about 50%, passing the limit was not always enough; inconclusive = no clear call, values can overlap the other calls
SSB-PriA inh: blocks PriA binding to SSB C-terminal tail; inhibition, % at 33 µM; hit rate 0.6% among 430,000; AlphaScreen SSBct-PriA binding, biotinylated peptide; in the data active = inhibition mostly above about 37%, no sharp cut-off; inactive = mostly below about 20%;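 note: plate controls were negative control peptide for no effect and reference peptide for full effect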
PrP 5UTR inh: suppresses PrP 5' UTR mRNA reporter expression; cell-based PrP 5' UTR mRNA reporter, plate reader; inhibition, % (test concentration not listed); hit rate 0.35% among 340,000; AID 488862; in the data active = inhibition above about 52%; note: 0 = median of the neutral control wells
PrPC surface inh: reduces human prion protein on the cell surface; P04156; cell surface PrPC, TR-FRET read-out; inhibition, % at 13.8 µM; hit rate 0.43% among 370,000; in the data active = inhibition above about 24%; note: 0% = median of the test wells and 100% = reference compound wells
Starred values were filed as active, the others as inactive; i = inactive; ? = inconclusive; · = no result shown; ! = not confirmed by another sample.

SMILES	BJeLR viability	PfHsp40 yeast	Y pestis TopoI	SSB-PriA inh	PrP 5UTR inh	PrPC surface inh
O=C(NCCOc1ccccc1)C1CC1	·	·	·	1	·	·
Cc1[nH]n(-c2ccccc2)c(=O)c1/C=N/Nc1nncc(-c2ccccc2)n1	57*	262*	-4	·	41	-5
COc1ccc(CN(C)C(=O)C2CCN(S(=O)(=O)c3cccs3)CC2)cc1F	·	69*	11	4	-11	0
O=C(O)COc1ccccc1C(Nc1cccnc1)c1cc(Cl)c2cccnc2c1O (stereo not drawn)	7	106*	1	35	-16	·
c1ccc(Cn2cc(-c3cccnc3)cn2)cc1	·	553*	5	3	-19	0
O=C(NCC[C@H](O)c1ccsc1)Nc1ccccc1F	·	·	·	-7	·	·
Cc1ccc(S(=O)(=O)c2cccc(S(=O)(=O)N3CCOCC3)c2)cc1S(=O)(=O)N1CCOCC1	-12	-1	24	0	-7	4
COc1cccc2cc(-c3nnc(NC(=O)c4cccc(S(C)(=O)=O)c4)o3)oc12	·	·	·	90*	·	·
Oc1cccc(/C=N/N(Cc2ccccc2)c2ccccc2)c1	-10	345*	-23	·	-16	-1
Cc1ccc(C)c(C(=O)NCCn2nc(C)cc2C)c1	·	·	·	-8	·	·
O=C(Nc1ccc2nn(-c3ccccc3)nc2c1)c1cccnc1	·	115*	-2	0	-48	-2
Cc1cccc(NC(=O)NCCc2ccc3c(c2)CCCN3C)c1	·	·	·	56*	·	·
O=C(N/N=C\c1cc([N+](=O)[O-])ccc1O)C1(O)c2ccccc2-c2ccccc21	·	·	·	-13	·	·
Cc1cc(-n2ccnc2)n2c(nc3ccccc32)c1C#N	18	38*	4	0	-20	0
COc1ccc(N2C(=O)CC(SCc3ccc(Cl)cc3)C2=O)cc1 (stereo not drawn)	-9	70*	27	-25	-24	-5
O=C(Nc1ccc(N2CCCCC2)cc1)c1ccc([N+](=O)[O-])o1	1	-1	-8	-1	-49	20
Cc1onc(-c2ccccc2Cl)c1C(=O)N1CCCc2ccccc21	2	0	9	-3	-45	2
CN(C)C(=O)CSc1ncnc2scc(-c3ccccc3)c12	-1	0	-4	-4	-23	5
OCCCNc1nc(-c2ccc(Cl)cc2)nnc1-c1ccc(Br)cc1	3	28*	10	7	-21	7
S=C(NCCSCc1c(Cl)cccc1Cl)Nc1ccccc1	·	285*	1	-7	-32	10
O=P(Oc1ccccc1)(Oc1ccccc1)C(O)c1ccc(Cl)cc1 (stereo not drawn)	-22	140*	9	-11	3	6
COc1ccc(N(C(=O)CCl)C(C(=O)NCCc2ccccc2)c2cccs2)cc1Cl (stereo not drawn)	139*	2	21	-9	-13	-13
Ic1cccc2cccnc12	·	·	·	33	·	·
Cc1cc(C)cc(C(=O)Nc2nc(-c3ccccn3)cs2)c1	·	·	·	92*	·	·
CC(C)c1c(O)ccc2c1CC[C@H]1C(C)(C)CCC[C@]21C	·	112*	-2	-1	-13	-4
SMILES	BJeLR viability	PfHsp40 yeast	Y pestis TopoI	SSB-PriA inh	PrP 5UTR inh	PrPC surface inh
O=S(=O)(Nc1ccn(-c2ccccc2)n1)c1ccc(Br)cc1	2	60*	-1	-6	-15	1
COc1ccc(C(C)=NN=C2NC(=O)CC(C(=O)O)S2)cc1F (stereo not drawn)	·	·	·	-8	·	·
COc1ccc(-c2noc(-c3c(SC)nn(CC(=O)NCc4ccccc4Cl)c3N)n2)cc1	·	·	·	-6	·	·
O=C(O)CCn1nnc(-c2cccs2)n1	-1	-2	5	2	-23	-1
COCCNC(=O)CN(CCc1ccccc1)S(=O)(=O)c1ccc(OC)cc1	-5	-1	9	-9	-28	-3
O=C(NCC1(c2ccccc2)CCCC1)C1(c2ccccc2)CCCC1	10	3	68*	-20	-28	8
N#Cc1ccc(/C=N/NC(=S)Nc2ccc(S(=O)(=O)N3CCOCC3)cc2)cc1	-8	0	-7	i	-5	3
Cc1ccc(-n2c(SCC(=O)N3CC(=O)Nc4ccccc43)nc3ccccc3c2=O)cc1	-24	1	36	-4	-15	7
Cc1ccc(NC(=O)CSc2ccc(-c3ccccn3)nn2)c(C)c1	6	105*	9	-11	-13	-2
COc1ccccc1C(=O)NCCCNC(=O)c1ccccn1	0	0	1	-23	-21	-2
